# Screens: PubChem BioAssay, National Center for Advancing Translational Sciences (NCATS)
# Shiga toxin inh – Shiga toxin inhibition. Vero cells, Shiga toxin protein synthesis inhibition reporter. inhibition, % at 38.7 µM. actives 9.2% (n = 290,000); in the data active = inhibition mostly above about 28%, no sharp cut-off; inactive = mostly below about 43%; also: 0% is about no effect
# Cycloheximide cs – counter-screen for Shiga toxin inhibitors: cycloheximide protein synthesis inhibition. cell reporter, cycloheximide protein synthesis inhibition counterscreen. max response, %. actives 12% (n = 300,000); in the data active = max response mostly above about 13%, no sharp cut-off; inactive = mostly below about 14%; also: read at 38.3 µM for the half of the compounds with a filed dose; 0% is about no effect
# FBPA Giardia inh – Giardia lamblia aldolase inhibition. AID 2451. purified Giardia FBPA. A8B2U2. Potency, µM (highest dose often 59.6 µM), inactives show at the top dose activity, negative = inhibition, actives largely listed as inhibitors. actives 0.71% (n = 290,000); also: potency is read from the fitted curve at half-maximal effect; % is scaled to controls: 0 for no effect and ±100 for the full control effect; nearly all actives have a fitted effect of over 55% in size
#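 40 nM FBPA preincubated 10 min at RT with compound (up to 57.5 uM final), then substrate plus GAPDH/TPI/NAD/arsenate coupling and diaphorase/resazurin added. Fluorescence read after 20 min at RT, 525/598 nm.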
# TbPYK inhibitor – T. brucei pyruvate kinase inhibition | actives 0.12% (n = 410,000) | TbPYK enzyme, Kinase-Glo Plus ATP luminescence, 45 min | Q57TT1 | Potency, µM (top dose mostly 76.8 µM), without a hit: at the highest dose activity, negative = inhibition, actives largely listed as inhibitors; also: potency is read from the fitted curve at half-maximal effect; % is scaled to controls: 0 for no effect and ±100 for the full control effect; nearly all actives have a fitted effect of over 50% in size
#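 Screened from lowest to highest concentration, compounds were pinned into TbPYK/substrate mixtures, and ADP (130 uM final) was added. Plates sat at room temperature for 45 min prior to Kinase-Glo Plus detection by luminescence.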
# RE007 growth inh – less growth of the S. pombe RE007 Vpr strain; actives 0.21% (n = 360,000); AID 651644; S. pombe RE007 Vpr strain, BacTiter-Glo ATP luminescence, 24 h; Potency, µM (highest dose often 92.2 µM), for the others: at the highest dose activity change, negative = less growth, most hits filed as inhibitors; active = well fitted falling curve with a large enough effect; inconclusive = small, poorly fitted or top-dose-only effect; inactive = no such curve, though single readings can be large or run the other way; also: potency is read from the fitted curve at half-maximal effect; % is scaled to controls: 0 for no effect and ±100 for the full control effect; nearly all actives have a fitted effect of over 50% in size
#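 Fission yeast strain RE007, carrying one chromosomally integrated HIV-1 vpr copy, was seeded at OD 0.01 in PMG+AL medium with 23 nL pinned compound. After 24 h at 30 °C and 99% humidity, viability was read by BacTiter-Glo luminescence.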
# LmPK inhibitor – blocks Leishmania mexicana pyruvate kinase activity; actives 0.37% (n = 290,000); Q27686; AID 1721; Potency, µM (titrated, usually from 57.5 µM), inactives show top-dose activity change, negative = inhibition, usual class: inhibitors; purified LmPK, Kinase-Glo ATP luminescence, 1 h; also: potency is read from the fitted curve at half-maximal effect; % is scaled to controls: 0 for no effect and ±100 for the full control effect
# Target sequence (Q27686 whole entry, looked up): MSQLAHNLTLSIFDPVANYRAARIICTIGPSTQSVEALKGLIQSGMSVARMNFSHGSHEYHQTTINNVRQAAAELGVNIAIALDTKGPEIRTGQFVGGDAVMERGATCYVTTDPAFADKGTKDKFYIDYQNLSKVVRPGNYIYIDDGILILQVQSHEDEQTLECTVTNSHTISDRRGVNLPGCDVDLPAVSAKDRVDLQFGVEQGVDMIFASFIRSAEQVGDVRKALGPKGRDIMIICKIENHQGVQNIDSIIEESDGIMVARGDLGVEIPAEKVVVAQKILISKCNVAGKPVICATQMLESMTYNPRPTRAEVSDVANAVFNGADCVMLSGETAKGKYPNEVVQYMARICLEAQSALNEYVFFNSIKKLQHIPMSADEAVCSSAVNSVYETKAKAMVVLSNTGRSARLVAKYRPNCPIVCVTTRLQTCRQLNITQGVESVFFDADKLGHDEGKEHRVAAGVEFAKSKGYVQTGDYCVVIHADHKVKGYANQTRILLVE
#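 ATP generated from ADP (0.1 mM) and PEP (0.5 mM) by 0.1 nM LmPK over 1 h at room temperature (pH 7.2 imidazole buffer) was detected by coupled luciferase luminescence. Values were normalized to uninhibited and no-enzyme wells.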
# * hit, by the source's call; ? = inconclusive; · = not tested or not shown; [ ] = another dose, or the depositor's remark. Many of the other results were omitted from the sample, so hits are more common in it than they were. Unless noted, calls follow the shape of the dose curve; as a rule, active = well fitted curve in the direction sought with a large enough effect; inconclusive = small, poorly fitted or top-dose-only effect, or another doubt; inactive = no such curve, though single readings can be large; an effect the other way counts as inactive or inconclusive.
SMILES,Shiga toxin inh,Cycloheximide cs,FBPA Giardia inh,TbPYK inhibitor,RE007 growth inh,LmPK inhibitor
Cc1ccccc1Nc1nc(N)nc(CCl)n1,51.8*,34.3*,-4.6%,-0.1%,4.8%,-4.7%
Nc1ccc2oc(C3CCCCC3)nc2c1,96.5*,55.0*,-14.1%,1.2%,-12.8%,-3.3%
CNC[C@H]1OCc2ccccc2-c2ccccc2C(=O)N([C@@H](C)CO)C[C@H]1C,·,·,·,1.5%,9.7%,·
CCCCNc1nc(C)nc2c1nc(-c1ccccc1)n2CC(C)(C)CN(C)C,·,·,2.8%,·,·,·
CCOC(=O)Cc1csc(NC(=O)c2cccc(OC)c2)n1,20.1,11.9*,-4.2%,-9.8%,-26.8%,-5.8%
COc1cccc(C(=O)NCCSc2ccc(F)cc2)c1,57.2*,38.8*,0.2%,-6.5%,-12.5%,-8.8%
COc1cccc(C2N=C(c3ccccc3C)NO2)c1OC (stereo unspecified),51.2*,27.2*,-20.2%,1.6%,-18.2%,5.3%
O=C(Nc1cc2c(cc1Cl)OCCO2)c1ccco1,92.6*,27.8*,-1.8%,0.6%,-10.1%,-11.7%
COc1ccc(NC(=O)C(=O)NCCC2CCCCN2S(=O)(=O)c2ccccc2)cc1 (stereo unspecified),·,·,·,-12.9%,-13.9%,·
CNC1=C(N(C(C)=O)c2ccc(Br)cc2)C(=O)c2ccccc2C1=O,-13.0,-7.6,?,-18.0%,?,-3.3%
O=C(Nc1nc2c(F)cccc2s1)c1ccc([N+](=O)[O-])o1,9.4,10.6*,-14.5%,7.0%,-10.7%,-5.3%
O=[N+]([O-])c1ccc2oc(C3CCCCC3)nc2c1,76.2*,28.7*,1.8%,-1.9%,-0.3%,-8.2%
CC1(C)Cc2nc3scc(NC(=O)c4ccccc4)c3cc2CO1,28.3,14.4*,3.8%,-5.5%,-14.3%,-0.1%
CCOC(=O)N/N=C/c1cccc(Cl)c1Cl,78.5*,40.3*,-15.4%,0.1%,·,1.1%
O=C(CCc1nnc(CCc2c[nH]c3ccccc23)o1)NC1CCC1,179.6*,52.7*,1.6%,-26.1%,-9.3%,-2.2%
CCOC(=O)CN(C(=O)CSc1nnc(CNc2ccc(F)cc2)o1)c1ccccc1,-6.0,21.9*,-1.8%,-15.3%,-7.6%,4.5%
O=C(NNC(=O)c1ccccc1OCc1ccccc1)c1ccccc1O,6.3,12.4,·,3.8%,10.3%,-10.7%
O=C(COC(=O)c1cncc(Br)c1)NCc1cccs1,·,·,·,0.0%,-12.6%,·
CCOc1ccc(NC(=S)NC(=O)C2CCCC2)cc1,69.3*,15.5*,·,-10.8%,-24.1%,1.5%
CCC(=O)Nc1ccc(NC(=O)/C=C/c2ccc(Cl)cc2)cc1,-10.1,0.2,5.7%,-9.0%,6.0%,-1.8%
Cc1ccc(NC(=O)c2ccccc2F)nc1,66.4*,43.0*,1.7%,0.0%,37.9%,?
COc1ccc2c(c1)CCc1c(C(=O)NCCN3CCOCC3)noc1-2,-14.2,-2.2,-5.1%,-0.3%,-16.8%,-0.5%
CC(C)(C)N(Cc1ccccc1)C(=O)COC(=O)CSc1ccc([N+](=O)[O-])cc1,·,·,·,?,19.7%,·
Cc1csc(NC(=O)c2cc(-c3ccco3)nc3ccccc23)n1,6.8,9.1,-4.8%,-6.1%,1.1%,-3.1%
CC(=O)N=c1sc2cc(C)ccc2n1C,147.4*,28.5*,1.3%,-9.5%,-16.7%,4.9%
SMILES,Shiga toxin inh,Cycloheximide cs,FBPA Giardia inh,TbPYK inhibitor,RE007 growth inh,LmPK inhibitor
COc1ccc(Cl)cc1C(=O)C1CCCN(Cc2cnc(C)s2)C1 (stereo unspecified),52.8*,17.4*,-2.1%,-12.2%,-7.4%,2.9%
O=C(NCc1ccccc1CN1CCCC1)c1ccc(Cl)c(S(=O)(=O)N2CCCC2)c1,·,·,·,6.4%,-17.5%,·
COC(=O)c1ccc2nc(-c3ccc(C)cc3)c(Cc3cccc(F)c3)n2c1,·,·,·,-0.5%,-27.8%,·
N#CCCN(CCCN1CCOCC1)CN1C(=O)c2ccccc2C1=O,·,·,·,-0.5%,-1.8%,·
CN1CC(c2ccccc2)C2(SC(=S)N(Cc3ccco3)C2=O)C12C(=O)Nc1ccccc12 (stereo unspecified),24.4,8.4,-7.4%,-4.5%,12.1%,2.1%
O=C(Cn1cnc2c(oc3ccccc32)c1=O)N1CCCC1,64.2*,31.6*,0.0%,4.1%,4.3%,-3.1%
COc1ccc(C(=O)/C=C/Nc2ccc(S(=O)(=O)Nc3onc(C)c3C)cc2)cc1,77.0*,43.5*,21.9%,-6.3%,-20.3%,1.5%
CCOC(=O)c1ccc(NC(=S)NC(=O)c2nn(CC)cc2Br)cc1,18.0,-2.5,2.9%,-4.7%,3.5%,-0.5%
CN(C)c1ccc(CC(=O)N2CCCC(c3cc(C(=O)Nc4ccc5c(c4)OCO5)no3)C2)cc1 (stereo unspecified),·,·,·,0.4%,4.2%,·
Cc1ccc(NC(=O)c2cc(F)c(F)cc2Cl)nc1,48.6*,58.2*,1.6%,0.8%,-13.0%,3.1%
CC(C)(C)C1CCC(=NNC(=O)c2ccco2)CC1 (stereo unspecified),174.7*,70.5*,·,2.1%,10.0%,-3.2%
Cc1ccc2nc(-c3ccc(Cl)c(NC(=O)COc4ccc(C(C)C)cc4)c3)oc2c1,·,·,·,-5.9%,·,·
O=C(O)c1cccc(N/N=C/c2cn(-c3ccccc3)nc2-c2cccs2)c1,149.9*,51.6*,-4.9%,-11.7%,?,-3.0%
CCOC(=O)C1(CCCc2ccccc2)CCN(C(=O)Cn2nc(C)nc2C)CC1,-6.3,-1.2,1.6%,-15.0%,-3.2%,0.9%
CC(=O)c1ccc(OCc2cc(C(=O)N3CC4C[C@@H]5CC3C[C@H](C4)C5)no2)cc1,84.2*,46.5*,·,1.3%,5.1%,1.9%
COCCCN(C(C)=O)c1nc(-c2ccccc2)cs1,81.4*,39.4*,-14.1%,-4.9%,-15.3%,-0.4%
O=C(Cn1nc(-c2ccccc2)nc1-c1ccccc1)OC1CCCCC1,10.5,2.1,-2.4%,-2.5%,-8.5%,2.7%
Cc1ccc2sc(-c3ccc(NC(=O)c4cc(-n5cnnc5)ccc4Cl)cc3)nc2c1,134.2*,62.2*,16.7%,15.7%,1.3%,-8.2%
O=C(c1ccc(-n2cncn2)c([N+](=O)[O-])c1)N1CCN(S(=O)(=O)c2ccccc2F)CC1,·,·,·,-11.6%,-8.2%,·
Cc1c(Br)cccc1NC(=O)C1(C)CCN1CCc1ccccc1 (stereo unspecified),·,·,·,-1.5%,-18.3%,·
CC(C)(C)SCCNC(=O)/C=C/c1cccc([N+](=O)[O-])c1,66.4*,25.5*,-5.3%,9.6%,11.1%,-0.6%
C[C@@H](C(=O)O)c1ccc(C(=O)c2ccccc2)s1,·,·,12.4%[21.7 µM],-9.2%[33.2 µM],·,·
COCCN1C(=O)C(CC(=O)Nc2ccccc2)SC1=Nc1ccc(OC)cc1 (stereo unspecified),-4.3,-9.9,-4.2%,-1.5%,11.0%,3.3%
O=C(Nc1ccc(N2CCCCC2)cc1)c1ccc(F)cc1,76.6*,52.0*,-2.3%,-8.0%,-7.8%,?
COc1ccc(NC(=S)Nc2ccccn2)c(OC)c1,119.7*,35.1*,0.8%,-1.9%,-7.0%,0.3%
O=[N+]([O-])c1cccc(N/N=C/c2ccc(N3CCOCC3)cc2)c1,80.4*,49.8*,0.1%,5.3%,-8.2%,-5.8%
CCC(=O)Nc1ccc(NC(=O)c2ccccn2)cn1,46.6*,34.7*,-10.6%,1.6%,-1.6%,?
